# This is a sample that favours compounds with a hit; in the whole collection about 19% have one here.
# DT40 TDP1 CPT: DT40-hTDP1 cell growth loss with CPT; Potency, µM (titrated, usually from 46.2 µM), for inactives: at the top dose activity change, negative = growth inhibition, hits mostly inhibitors; AID 686979; 12% of 420,000 active; chicken DT40 Tdp1-/-;hTDP1 cells + 20 nM CPT, ATP luminescence, 48 h; note: potency is the fitted concentration of half-maximal effect; nearly all actives have a fitted effect of over 55% in size
#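 Cell growth measured by CellTiter-Glo luminescence after a minimum 48 h, 37 C compound exposure with 20 nM CPT in Tdp1-knockout DT40 cells stably expressing hTDP1, seeded 400/well; qHTS titration format.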
# HT1080 IDH1KD tx: HT-1080 IDH1 knockdown cell toxicity (counter line); HT-1080 IDH1 knockdown viability, ATP luminescence, 48 h; Potency, µM (doses to about 46.1 µM), inactives show at the top dose activity, negative = toxicity, actives largely listed as cytotoxic; 2% of 360,000 active; AID 686971;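 note: potency is the fitted concentration of half-maximal effect; 0% = DMSO wells and -100% = cell-free medium wells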
#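 Using the IDH1-knockdown HT-1080 line run in the same batch and compound series as the NT line, viability after 48 h at 37 °C was determined by CellTiter-Glo luminescence and expressed as % activity.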
# HT1080NT lethal: kills 2HG-producing HT-1080-NT fibrosarcoma cells. HT-1080-NT fibrosarcoma viability, CellTiter-Glo ATP luminescence, 48 h. Potency, µM (titrated, usually from 46.1 µM), for inactives: top-dose activity, negative = less viability, most hits filed as cytotoxic. 1.6% of 360,000 active. AID 686970;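 note: NT is the 2HG producing partner of a matched IDH1 knockdown line; potency is the fitted concentration of half-maximal effect; 0% = DMSO-treated cells and -100% = media-only wells without cells; nearly all actives have a fitted effect of over 55% in size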
#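 Viability of the 2HG-overproducing fibrosarcoma line after 48 hours of compound exposure at 37 degrees C was determined by luminescence with CellTiter-Glo, and concentration-effect curves were then fitted and categorized.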
# TDP1 cell noCPT: qHTS for Inhibitors of human tyrosyl-DNA phosphodiesterase 1 (TDP1): qHTS in cells in absence of CPT; AID 686978, 2013; Potency, µM (series often up to 46.2 µM), inactives show top-dose activity change, negative = growth inhibition, most hits filed as inhibitors; 15% of 420,000 active; DT40 Tdp1-/- hTDP1 cells, no CPT, ATP luminescence, 48 h; note: potency is the fitted concentration of half-maximal effect; nearly all actives have a fitted effect of over 55% in size
#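 DT40 Tdp1-/-;hTDP1 cells, no CPT (DMSO vehicle only), 400 cells/well; compounds pin-transferred; ≥48 hr, 37 °C; CellTiter-Glo 30 min RT dark, luminescence read.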
# IL1B secr inh: blocks inflammasome-driven IL-1 beta release. THP-1 LPS/ATP IL-1B secretion, AlphaLISA, 16 h; active compounds read low. activity change, % at 57.5 µM. 4.7% of 360,000 active; in the data active = activity change below about -50%; inconclusive = mostly about -30% to -49%
#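 THP-1 cells pretreated 1 hr with compounds (up to 57.5 uM final), then stimulated with LPS (250 ng/mL final) plus ATP (1.25 mM final); secreted IL-1B measured by AlphaLISA after 16 hr, decreased signal indicating inhibition.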
# Starred values were filed as active, the others as inactive; ? = inconclusive; · = no result shown; [ ] = remark or other dose. Unless noted, calls come from the whole dose curve; as a rule, active = well fitted curve in the direction sought with a large enough effect; inconclusive = small, poorly fitted or top-dose-only effect, or another doubt; inactive = no such curve, though single readings can be large; an effect the other way counts as inactive or inconclusive. Unless noted, % is set by controls: 0 for no effect and ±100 for the full control effect.
SMILES,DT40 TDP1 CPT,HT1080 IDH1KD tx,HT1080NT lethal,TDP1 cell noCPT,IL1B secr inh
Cc1ccc(C(=O)c2c3ccc(C(F)(F)F)cc3[n+]([O-])n2CCCN)cc1,23µM*,1%,2%,23µM*,-53*
Cc1cccc(C(O)c2ncc(-c3ccc(F)cc3)[nH]2)c1C (centres undefined),?,-17%,2%,?,-20
O=C(NC1CCN(Cc2ccccc2)CC1)c1ccccc1OCc1ccccc1Cl,16µM*,?,-29%,?,-88*
COc1ccc(N2Cc3cccc(C(=O)Nc4ccc(F)cc4)c3C2=O)cc1,10µM*,·,·,8.2µM*,·
COC(=O)c1nc(NC(=S)NC(=O)c2cccs2)sc1C,-23%,-6%,-10%,-25%,26
Cc1cccc(N(C)C(=O)c2cc3c(=O)oc4ccc(C)cc4c3s2)c1,-2%,·,·,-25%,·
CCCCN=C1CC(C)(C)CC(=O)/C1=C(/O)CCC,?,4%,16%,?,-7
Cc1nn(-c2ccccc2)c(C)c1C(=O)OC(C)C(=O)NC1CCCCC1 (centres undefined),16µM*,-14%,21µM*,10µM*,?
CCCCn1c(SCc2nc3ccccc3s2)nc2cc(S(N)(=O)=O)ccc21,16µM*,?,?,16µM*,?
O=C(NCc1ccccc1)c1ccc(CSc2nc3cccnc3n2Cc2ccccc2)cc1,4.6µM*,·,·,18µM*,·
O=S1(=O)CCN(OCc2ccc(Cl)cc2)CC1,-12%,5%,0%,-7%,4
COc1ccc(N(CC(=O)N2CCc3ccccc3C2)S(=O)(=O)c2ccccc2)cc1,18µM*,3%,-4%,18µM*,?
O=C(NC1CCCCC1)C(c1cccnc1)N(C(=O)CCl)c1ccccc1Cl (centres undefined),?,16µM*,10µM*,?,-89*
Cc1cc2c3c(c1C)C1(C(=O)N3C(C)(C)CC2C)C(C#N)=C(N)Oc2cc(O)ccc21 (centres undefined),?,?,?,?,-62*
Nn1c(COc2ccccc2F)nnc1SCC(=O)NC1CCS(=O)(=O)C1 (centres undefined),0%,6%,14%,-12%,7
Cc1csc(N/N=C/c2ccccn2)n1,0.58µM*,?,?,0.46µM*,-100*
CCCCCCN1C[C@H](n2cc(-c3ccc(F)cc3)nn2)[C@@H](O)C[C@@H]1c1ccccc1,?,15%,7%,?,12
c1ccc2c(OCCCCN3CCOCC3)cccc2c1,-2%,-3%,-3%,?,-4
CCOc1ccc(NC(=O)CN(C)C(=O)c2ccccc2CCc2ccccc2)cc1OCC,21µM*,-1%,-3%,?,-14
CS(=O)(=O)c1ccc(C(=O)OCC(=O)N2CCCc3ccccc32)cc1,0%,7%,9%,3%,-3
Cc1cccc(NC(=O)Cc2c(F)cccc2Cl)n1,0%,-9%,6%,-11%,-21
COc1ccc(S(=O)(=O)N(CC(=O)N2CCN(c3ccccc3OC)CC2)c2ccccc2)cc1,21µM*,-23%,-22%,12µM*,-8
COc1cccc(N2CCN(CC(=O)Nc3ccc(S(=O)(=O)N4CCCCCC4)cc3)CC2)c1,?,-14%,0%,13µM*,39
Cc1ccn2c(NC(=O)c3ccccc3)c(-c3ccccc3)nc2c1,20%,0%,-7%,4%,2
Cc1cc(C)nc(NN=C(c2ccccc2)c2ccccc2)n1,16µM*,14%,12%,10µM*,20
SMILES,DT40 TDP1 CPT,HT1080 IDH1KD tx,HT1080NT lethal,TDP1 cell noCPT,IL1B secr inh
COc1ccc(NC(=O)c2cc(C)nc3c2c(C)nn3-c2ccc(C)cc2)cc1OC,?,·,·,15µM*,·
O=C1C2CCCCN2C(=O)N1CCN1CCN(c2ccc([N+](=O)[O-])cc2)CC1 (centres undefined),-24%,-2%,-18%,?,-17
CC(=O)Nc1ccc(CN(C)CC2CCCN(CCc3cccc(C(F)(F)F)c3)C2)cc1 (centres undefined),13µM*,21µM*,?,?,-69*
Cc1ccc2nc(-c3cccc(SC4CCCCC4)c3)c(NC3CCCCC3)n2c1,21µM*,-1%,-1%,16µM*,10
CC(=O)N1CCc2cc(S(=O)(=O)NCCC(=O)NCCc3ccc(Cl)cc3)ccc21,16µM*,3%,11%,?,-6
CCOc1ccc(C(C)(C)C)cc1S(=O)(=O)n1nc(C)cc1C,?,-1%,0%,11µM*,-1
CCn1c(SCC(=O)Nc2cc(OC)ccc2OC)nc2c(c1=O)SCC2,?,-19%,-8%,26µM*,-1
Cc1ccc(-c2csc(=Nc3cccnc3)n2CCCN2CCCC2=O)cc1C,?,-12%,-23%,18µM*,-51*
Cc1ccc(F)c(S(=O)(=O)NC(=O)C2(C)CCN2C(=O)Cc2ccccc2)c1 (centres undefined),10%,13%,8%,8%,98
COc1ccc(OCC(O)CN(CC(O)COc2ccc(OC)cc2)c2cccc(O)c2)cc1 (centres undefined),?,?,?,-47%,-50*
CCOc1cccc(/C=C(/C#N)c2nc3ccccc3[nH]2)c1OCC(=O)O,15%,15%,24%,-4%,21
COc1ccccc1NC(=O)c1ccc(NC(=O)COC(=O)CC(NC(=O)c2ccccc2Cl)c2ccccc2)cc1 (centres undefined),4%,24%,10%,?,55
Cc1ccc(NC(=S)N(CCCN(C)C)Cc2cc3cc4c(cc3[nH]c2=O)OCO4)cc1,2%,6%,-2%,-5%,-2
COc1ccc(N2CCN(C(=O)CN(c3ccc(OC)cc3)S(=O)(=O)c3ccccc3)CC2)cc1,13µM*,-2%,-1%,23µM*,0
COc1cc(-c2nc(-c3ccccc3)c(-c3ccc(F)cc3)[nH]2)cc2c1OCO2,?,-10%,-7%,?,-3
O=C(NCCc1csc(-c2ccccc2)n1)c1c(F)cccc1F,?,-4%,3%,?,-24
O=C(C1=NN[C@@H]2C(=O)N(Cc3ccccc3)C(=O)[C@H]12)c1ccc(F)cc1,-1%,10%,7%,?,·
